This is an account of results in PubChem BioAssay (NCI).

The panel holds about 83,000 compounds, 20% with a hit somewhere; the sample as a whole holds those more often.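 In brief: 96-well plates, 48 h treatment, single concentration, percent growth endpoint.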 Values without a mark were called inactive. Active and inactive are the calls of the source. The calls were made as follows: active = growth percent below 10; inactive = the rest.

Experiment in all cases: NCI-60 one-dose screen, 48 h (100 = growth as untreated, 0 = no growth, -100 = all killed)
What all share (conditions): 10 µM unless noted

Assay [1] deals with T-47D breast.
Assay [2] relates to BT-549 breast.
The test system of assay [3] is MDA-MB-435 melanoma.
Assay [4] has as its system SW-620 colon.
For assay [5], the system named is MCF7 breast.
For assay [6], the system named is HCT-116 colon.
Assay [7] relates to HCC-2998 colon.
For assay [8], the system named is KM12 colon.

For the molecule `Clc1cc(Cl)cc(N2N=C(c3cccc(Nc4ccncc4)c3)CC2c2ccc3c(c2)OCO3)c1` (configuration not stated), the growth in assay [1] was 63.4%; in assay [2], 93.8%; in assay [3], -85.4% (active); in assay [4], -84.1% (active); in assay [5] it was -19.3% (active); in assay [6], 65.3%. The growth is -40.8% (active) in assay [7] and -51.6% (active) in assay [8].
As to `COc1cc(/C=N/NC(=O)c2ccccc2Nc2cccc(C(F)(F)F)c2)ccc1O`, the growth in assay [1] is 55.6%; in assay [2], 102%; in assay [3], 81.4%; in assay [4] it was 101%; in assay [5], 83.9%; in assay [6], 67.2%. Besides, the figures for the growth in assay [7] and in assay [8] were 91.4% and 79.5%, respectively.
`CCCCN(CCCC)CCc1c(C)cc(C)c(CCN(CCCC)CCCC)c1O`: the growth is 5.78% (active) in assay [1]; 43.3% in assay [2]; 17.1% in assay [3]; 24.1% in assay [4]; 12.8% in assay [5]; 6.6% (active) in assay [6]. Also, the growth in assay [7] is 19.6%; in assay [8], 41.4%.
On to `C=Cc1cc[n+](CCCCCCCCCCCC)cc1`, for which the growth is 131% in assay [1]; 116% in assay [2]; 104% in assay [3]; 100% in assay [4]; 106% in assay [5]; 97.6% in assay [6]. Moreover, the growth in assay [7] is 110%; in assay [8], 104%.
With `O=C(OC(OC(=O)c1cc(Cl)cc(Cl)c1)c1cccc2ccccc12)c1ccccc1` (configuration not stated), the growth in assay [1] is 98.8%; in assay [2], 113%; in assay [3], 111%; in assay [4], 97.1%; in assay [5], 84.8%; in assay [6], 93.1%. Besides, the growth was 83.4% in assay [7] and 102% in assay [8].
For `COc1ccc2c(c1)OC1=C(C(=O)OC1)C2c1cc(OC)c(OC)c(OC)c1` (configuration not stated), the growth in assay [1] is 66.3%; in assay [2], 34.5%; in assay [3], -38.5% (active); in assay [4], 23.2%; in assay [5], 27.1%; in assay [6], 19.3%. Moreover, the growth in assay [7] is 6.19% (active); in assay [8], 13.1%.
Regarding `CCCCCCCCCCCCC1CCC/C=C\CCC(=O)O1` (configuration not stated), the growth is 90% in assay [1]; 112% in assay [2]; 104% in assay [3]; 103% in assay [4]; 95.6% in assay [5]; 91.1% in assay [6]. The growth in assay [7] was 104%; in assay [8], 110%.
As to `CN1C(=O)N(C)[C@H]2NC(NN)=N[C@H]21`, the growth in assay [1] is 91.7%; in assay [2], 101%; in assay [3] it was 101%; in assay [4], 103%; in assay [5], 97.8%; in assay [6] it was 96.9%. The values for the growth in assay [7] and in assay [8] were 102% and 105%, respectively.
Take `C[C@]12C[C@H]1CC[C@]1(C)[C@@H]2CC[C@@]23C[C@H](CC[C@H]21)[C@@](O)(CO)C3`: the growth in assay [1] is 90.7%; in assay [2] it was 77%; in assay [3], 59.1%; in assay [4] it was 109%; in assay [5] it was 97.8%; in assay [6] it was -71.4% (active). The growth is 103% in assay [7] and 96.5% in assay [8].
`CCOc1ccc(/C=N/Nc2cc(C)nc3ccc(Cl)cc23)cc1`: the growth in assay [1] was 60.3%; in assay [2], 80.6%; in assay [3], 40.9%; in assay [4], -72.8% (active); in assay [5] it was 1.28% (active); in assay [6], -75.3% (active). The figures for the growth in assay [7] and in assay [8] were 27.5% and 33.3%, respectively.
As for `COc1ccc(C(O)c2cc3c(N)c(C(=O)Nc4ccc(Br)cc4)sc3nc2C)cc1` (configuration not stated), the growth in assay [1] is 18.8%; in assay [2], 50.8%; in assay [3] it was -39.8% (active); in assay [4], 23.7%; in assay [5] it was 18.6%; in assay [6] it was 21%. In addition, the results for the growth in assay [7] and in assay [8] were 46.7% and 4.23% (active), respectively.
As to `CN(C)C(=O)c1cc2cnc(Nc3ccc(-c4csc5c(=O)cc(N6CCOCC6)oc45)cc3)nc2n1C1CCCC1`, the growth in assay [1] is -4.72% (active); in assay [2], -79.1% (active); in assay [3], -38.7% (active); in assay [4], -45.6% (active); in assay [5], -46.8% (active); in assay [6], -29.2% (active). The growth was -44.6% (active) in assay [7] and -86.9% (active) in assay [8].
With `O=C(N/N=C/c1cccc(O)c1)c1ccccc1Nc1cccc(C(F)(F)F)c1`, the growth in assay [1] was 52%; in assay [2] it was 67.3%; in assay [3], 88.8%; in assay [4], 95.1%; in assay [5], 73.4%; in assay [6] it was 83.4%. In addition, the growth was 82.7% in assay [7] and 81.5% in assay [8].
Turning to `COc1ccc(/C=C/C(=O)c2ccc(OC)c(OC)c2)cc1O`, the growth in assay [1] is 75.7%; in assay [2], 85.2%; in assay [3] it was 75%; in assay [4] it was 17.1%; in assay [5] it was 51.6%; in assay [6], 20.3%. The growth in assay [7] was 102%; in assay [8], 70.6%.
